The entries come from a sample that favours hits as a whole.
Sa helicase inh: inhibitors of S. aureus replicative helicase, primary screen, biochemical, fluorescence unwinding readout; replicative DNA helicase (DnaC/DnaB), Staphylococcus aureus; hit rate 0.05% among 120,000; AID 485395, 2010; purified S. aureus helicase, fluorescence unwinding assay; inhibition, % (concentration not given with the values); in the data active means inhibition above about 25%, passing the limit was not always enough;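 further: 0% = mean of negative control wells and 100% = mean of positive control wells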
Sa growth 42C: S. aureus growth inhibition at 42 and 30 °C, primary screen, LtaS inhibitor project, RN4220, two temperatures; OD600, 20 h, 42 °C; stronger effect = lower value; relative growth, % (no concentration beside the values); hit rate 0.53% among 170,000; AID 720641, 2013;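 active means relative growth at most 50% at the other temperature and 20+ points below 30 °C, or under 10% at both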
Active calls of the source: *; ! = a repeat was not active.

Screening COc1ccc(C(c2c(C)[nH]c3ccccc23)N2CCCC2)cc1 (stereo not given) returned Sa helicase inh 21.0.
Cc1cccc(OC(=O)c2cc(-c3ccc4c(c3)OCCO4)on2)c1 was read as Sa growth 42C 1.8*.
For Cc1cc(O)ccc1-n1c(=O)c2cc3c(=O)n(-c4ccc(O)cc4C)c(=O)c3cc2c1=O the results were Sa helicase inh 6.0 and Sa growth 42C 92.0.
`Oc1ccccc1CNc1ccc2c(c1)ncn2C1CCCCC1` gave Sa helicase inh 6.0 and Sa growth 42C 109.1.
Cc1ccc(C(=O)O)cc1-n1c(C)ccc1C was read as Sa helicase inh 2.0 and Sa growth 42C 85.9.
For CC(C)c1ccc(S(=O)(=O)/N=C2/C=C(Sc3ncn[nH]3)C(=O)c3ccccc32)cc1 the results were Sa helicase inh 16.0 and Sa growth 42C 1.2*.
Cc1ccccc1Cn1nnc2c(=O)[nH]c(C3CCN(C(=O)c4ccccc4)CC3)nc21 was read as Sa growth 42C 3.5*.
For Cn1nnnc1SCC(=O)NN1C(=O)NC(C)(c2ccccc2)C1=O (stereo not given) the results were Sa helicase inh 28.0 and Sa growth 42C 101.3.
For COc1cc2c(cc1OC)C(=O)C(CC1CCN(Cc3ccccc3)CC1)C2 (stereo not given) the results were Sa growth 42C 45.7*!.
`CCOc1ccc(CCNC(=O)c2ccc(CS(=O)Cc3cccc(Cl)c3)o2)cc1` (stereo not given) gave Sa growth 42C 23.6*.
O=C(Nc1cccc(Cl)c1)Nc1nncs1 was read as Sa helicase inh 8.0 and Sa growth 42C 40.6.
FC(F)Sc1ccc(N=C=S)cc1 was read as Sa helicase inh 3.0 and Sa growth 42C -0.8*.
For Cc1ccc(-c2nnn(CC(=O)N(Cc3ccccc3)C(C(=O)NC3CCCC3)c3ccco3)n2)cc1 (stereo not given) the results were Sa helicase inh 3.0 and Sa growth 42C 113.8.
For CCNc1nc(SCc2ccc(Cl)cc2)nc2sc3c(c12)CCN(C)C3 the results were Sa growth 42C 10.0*.
Screening CCOC(=O)c1cnc2cc(Cl)c(F)cc2c1N1CC(C)OC(C)C1 (stereo not given) returned Sa growth 42C 78.7.
For O=C(O)C(=O)/C=C(\O)c1ccccc1 the results were Sa growth 42C 93.0.
Screening CCC(=O)N1c2ccc(S(=O)(=O)CCC(=O)Nc3cccc(-c4ccno4)c3)cc2CC1C (stereo not given) returned Sa helicase inh 3.0 and Sa growth 42C 117.0.
For CN(CC1COc2ccccc2O1)S(=O)(=O)c1csc(C(N)=O)c1 (stereo not given) the results were Sa helicase inh 22.0 and Sa growth 42C 99.1.
Screening CCOC(=O)N1CCC(NC(=O)c2cc3ccc4cccnc4c3[nH]2)CC1 returned Sa helicase inh -23.0 and Sa growth 42C 88.3.
`N#Cc1c(NC(=O)C#Cc2ccccc2)sc2c1CCC2` gave Sa helicase inh 8.0 and Sa growth 42C 108.0.
For Cc1ccc(S(=O)(=O)/N=C2/C=C(Sc3ncn[nH]3)C(=O)c3ccccc32)cc1 the results were Sa helicase inh 23.0 and Sa growth 42C 2.1*.
Screening CCOC(=O)c1cc2ncc(C(F)(F)F)cc2s1 returned Sa growth 42C 93.3.
For NCC1CCN(Cc2ccccc2)C1 (stereo not given) the results were Sa helicase inh 10.0 and Sa growth 42C 76.9.
CC(C)n1c(=S)[nH]c2scc(-c3cccs3)c2c1=O was read as Sa helicase inh 9.0 and Sa growth 42C 3.9*.
c1ccc(-c2cnc3nonc3n2)cc1 was read as Sa helicase inh 14.0 and Sa growth 42C 0.8*.
CCOC(=O)N1CCN(CCC(=O)c2ccc(OC)cc2)CC1 was read as Sa helicase inh 13.0 and Sa growth 42C 89.2.
`Cc1c(CN(C)C)c2c(n1C)C(=O)c1ccc(Br)cc1-2` gave Sa helicase inh 64.0* and Sa growth 42C 87.4.
Oc1c(C(c2ccc(C(F)(F)F)cc2)N2CCCC2)ccc2cccnc12 (stereo not given) was read as Sa helicase inh -13.0 and Sa growth 42C 1.1*.
`NC(=O)N/N=C/c1cn(-c2ccccc2)nc1-c1ccccc1` gave Sa helicase inh -5.0 and Sa growth 42C 82.8.
COc1ccc(NC(=O)c2c(C)oc3ccc(O)c(CN(CC(C)C)CC(C)C)c23)cc1 was read as Sa helicase inh 17.0 and Sa growth 42C 77.5.
For CCn1cc(C(=O)O)c(=O)c2cc3c(cc21)OCO3 the results were Sa growth 42C 98.1.

Compound activity (PubChem)
